# Measurements taken from the supplement of paper PMC6555819.
# System: RARb homodimer (NR concentration 270 nM)
# Assay: PBM binding z-score (relative to random genomic background probes); higher = stronger binding; sequences stand for … in GC…GCGATTGACAGCGTAGAATGAAGG
# Summary of the method: (§1)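 Antibodies against each partner of ligand-free nuclear receptor dimers (one per run) detected binding on custom Agilent 4×180K protein-binding microarrays after 1 h incubation. The double-stranded probes had 34-nt variable regions carrying direct-repeat seeds, single-nucleotide variants, half-site ablations and random human genomic background sequences. Binding z-scores, from regression-normalized fluorescence, use the random background probes as reference.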
row,Sequence,PBM binding z-score
1,CGAACTAGGTCAAGGACAGTTAATCTCCGCACGC,3.38
2,ACTATGAGTTGACTTAGGGCAACCGATACGACGC,1.06
3,CGGCCTAGGTCAGGGCCAGTATAGGAGGAACGTT,2.4
4,CGAACTAGGGCATGAGTTGATAGCAAATGCCGAT,0.222
5,GATACAGGGTCAAGGCCAGAGAACGCGTATTGAT,3.34
6,TCTATTAGTTGATTTGGGCAACCGAAACAGCGGA,-0.204
7,GAATATAGGTAATACAAGGTGAAAGTCCGATTGT,1.27
8,CCTACTAGGCCAAAAAGGTCATTGATGCCGATAA,4.74
9,CAAACTAGGTCAACGTCAAAGTCGGTTTGTGCCA,3.56
10,CGTCCAAGGACATAGGAGGTCAGTGAAGACAGAT,3.17
11,CCTCCTAGGTCATGGTCAGCTAATCTACAGTATG,3.55
12,TCGATTAGGTTACCAATGGGGCATTCAGCTTTCT,1.09
13,CCTTACGGTTCACGAGGTTATAGCACGACGAGCG,2
14,CGAATTAGGTCATCCAGGACAGTGAATACATTGA,3.34
15,CCTATTAGTTGACCATAAGGGCAACCGGAGCTCG,2.03
16,CGAACGAGGGCATGATTTGATAGCAAATGCCGAT,0.522
17,CGAACTAGGTCAGACCAGGACAGTGAAGGATGAT,2.36
18,CAGCCTAAGTCAGGGCCAGTATAGGAGGAACGTT,0.00988
19,GCTAGTTGGTCAGTATAAGGTCACACACCGGTCG,4.41
20,CAGCCTAGGTCAGCGCCAGTATAGGAGGAACGTT,2.6

row,Sequence,PBM binding z-score
1,ATCTCTAGGTAACTAAGTTCAGTGAATGCCGAAC,1.92
2,ATCTCTAGGTAAAGATAGTACAGTGAATGCAAAT,0.0852
3,AATACAGGATCATCGTAGGCCAGAGTACGCACAG,0.484
4,CCTGCTGGGCCAAAAAGGTCATTGATGCCGATAA,4.32
5,ATACCAAGGTGATCGCGAGGTCGTTGATACTAAC,1.51
6,AGTCATAGTTCAGGACGAGGTAACGTAAAGCACG,1.82
7,ATCGAAAGGTGGTGAGGTGAGTATACAGAAAGGC,1.13
8,CTCGAAAGGTCGGTTGAGGAGAGTATACGGATAA,1.66
9,CCGAGTAGCTTATGGGGCATTCAGGCAACGGTGA,-0.2
10,ATATGTAGGTTATCGGGTCGTTCAGTTTGCGCAT,1.68
11,GATACCGGGTCAAGGCCAGAGTACGCGTATTGAT,3.05
12,ACTAGCAGGACAAGTTTGGGTCACTCAAACAAAG,2.28
13,CGTCCAATGTCAGCAGGTCAGTGAAAGCGACGTG,2.76
14,CTCGAAAGGTCGTACTCAGGTGAGTATACCAAAC,2.52
15,ACTATTAGTTGAGACGAGGGAAACCGATAGGTTG,-0.559
16,CGTCCAAGGTCATAGGAGGTCAGTGAAGACAGAT,5.19
17,GCATAAAGGTAATACAAGGTGAAAGTCCGATTGT,1.18
18,CTCGAAAGGTCTTGCTCAGGTGAGTATACCAAAC,1.29
19,CCTAGCAGGCCAGGGTCACACAAGCATTTCGCTT,2.98
20,ATCTCTAGGTAAAAGTTCAGCGAATCCCGAGGAT,2.76

# System: RARg:RXRa (NR concentration 270 nM, RXRa partner concentration 90 nM)
# Assay: as above
# Summary of the method: as §1
row,Sequence,PBM binding z-score
1,CGAACTAGGTCAAGGACAGTTAATCTCCGCACGC,3.88
2,ACTATGAGTTGACTTAGGGCAACCGATACGACGC,1.07
3,CGGCCTAGGTCAGGGCCAGTATAGGAGGAACGTT,2.84
4,CGAACTAGGGCATGAGTTGATAGCAAATGCCGAT,0.852
5,GATACAGGGTCAAGGCCAGAGAACGCGTATTGAT,5.35
6,TCTATTAGTTGATTTGGGCAACCGAAACAGCGGA,0.225
7,GAATATAGGTAATACAAGGTGAAAGTCCGATTGT,0.944
8,CCTACTAGGCCAAAAAGGTCATTGATGCCGATAA,4.81
9,CAAACTAGGTCAACGTCAAAGTCGGTTTGTGCCA,4.05
10,CGTCCAAGGACATAGGAGGTCAGTGAAGACAGAT,2.46
11,CCTCCTAGGTCATGGTCAGCTAATCTACAGTATG,3.91
12,TCGATTAGGTTACCAATGGGGCATTCAGCTTTCT,1.39
13,CCTTACGGTTCACGAGGTTATAGCACGACGAGCG,2.73
14,CGAATTAGGTCATCCAGGACAGTGAATACATTGA,4.29
15,CCTATTAGTTGACCATAAGGGCAACCGGAGCTCG,1.22
16,CGAACGAGGGCATGATTTGATAGCAAATGCCGAT,0.771
17,CGAACTAGGTCAGACCAGGACAGTGAAGGATGAT,2.82
18,CAGCCTAAGTCAGGGCCAGTATAGGAGGAACGTT,-0.148
19,GCTAGTTGGTCAGTATAAGGTCACACACCGGTCG,4.28
20,CAGCCTAGGTCAGCGCCAGTATAGGAGGAACGTT,2.85

row,Sequence,PBM binding z-score
1,ATCTCTAGGTAACTAAGTTCAGTGAATGCCGAAC,1.03
2,ATCTCTAGGTAAAGATAGTACAGTGAATGCAAAT,0.268
3,AATACAGGATCATCGTAGGCCAGAGTACGCACAG,0.381
4,CCTGCTGGGCCAAAAAGGTCATTGATGCCGATAA,4.6
5,ATACCAAGGTGATCGCGAGGTCGTTGATACTAAC,2.37
6,AGTCATAGTTCAGGACGAGGTAACGTAAAGCACG,2.66
7,ATCGAAAGGTGGTGAGGTGAGTATACAGAAAGGC,0.717
8,CTCGAAAGGTCGGTTGAGGAGAGTATACGGATAA,2.45
9,CCGAGTAGCTTATGGGGCATTCAGGCAACGGTGA,-0.278
10,ATATGTAGGTTATCGGGTCGTTCAGTTTGCGCAT,1.39
11,GATACCGGGTCAAGGCCAGAGTACGCGTATTGAT,4.34
12,ACTAGCAGGACAAGTTTGGGTCACTCAAACAAAG,1.51
13,CGTCCAATGTCAGCAGGTCAGTGAAAGCGACGTG,2.04
14,CTCGAAAGGTCGTACTCAGGTGAGTATACCAAAC,4.96
15,ACTATTAGTTGAGACGAGGGAAACCGATAGGTTG,0.157
16,CGTCCAAGGTCATAGGAGGTCAGTGAAGACAGAT,6.63
17,GCATAAAGGTAATACAAGGTGAAAGTCCGATTGT,1.15
18,CTCGAAAGGTCTTGCTCAGGTGAGTATACCAAAC,1.52
19,CCTAGCAGGCCAGGGTCACACAAGCATTTCGCTT,3.72
20,ATCTCTAGGTAAAAGTTCAGCGAATCCCGAGGAT,2.88
